73 compounds from the supplement of paper PMC6518042 can be followed below.

Values without a mark were called inactive.

The assay has as its system Pectobacterium parmentieri SCC3193. Put plainly: DuctApe activity index (growth/respiration on compound as sole nutrient source, blank-subtracted) (activity index (0-3)); higher = stronger utilization of the compound, active = 3 or more. How it is done:
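Biolog Phenotype Microarray plates PM1, PM2A (carbon), PM3 (nitrogen) and PM4 (phosphorus/sulfur) inoculated with P. parmentieri SCC3193 in M9-C minimal salts medium with Biolog dye A, and read in the OmniLog for 46 h. Each well was tested in triplicate and the experiment was run twice. DuctApe computed a blank-subtracted activity index (AV, 0-3) from the mean curves; growth is positive at AV >= 3 and negative at AV <= 2.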

Where [1] appears, read: nutrient role (plate category): carbon.
Setting [2] is: nutrient role (plate category): phosphate & sulphur.
[3] abbreviates: nutrient role (plate category): nitrogen.

Consider `O=C(O)[C@@H](O)[C@H](O)[C@H](O)[C@@H](O)C(=O)O` [Mucic acid], for which the DuctApe activity index under setting [1] was 3 (active). `N[C@@H](CS)C(=O)NCC(=O)O`: the DuctApe activity index under setting [2] was 1. Same read-out and setting: to `O=P(O)(O)OC(CO)CO` [b-Glycerol Phosphate] belongs 2. In the case of `NCCO` [Ethanolamine], the DuctApe activity index under setting [3] was 0. Turning to `CCC(=O)C(=O)O` [a-Ketobutyric acid], the DuctApe activity index under setting [1] is 0. In the case of `CO[C@H]1O[C@H](CO)[C@@H](O)[C@H](O)[C@H]1O` [a-Methyl-D-Glucoside], the DuctApe activity index under setting [1] was 0. Consider `CC(O)CO` (stereo not given) [1,2-Propanediol], for which the DuctApe activity index under setting [1] is 0. Same read-out and setting: to `O=C(O)[C@]1(O)C[C@@H](O)[C@@H](O)[C@H](O)C1` [Quinic acid] belongs 0; to `NCC(=O)N1CCC[C@H]1C(=O)O`, 0. Same read-out and setting: to `OC[C@@H](O)C(O)[C@H](O)CO` [D-Arabitol] belongs 0. Still for that read-out and setting: to `CCCCCCCCCC(=O)O` [Capric acid] belongs 0. Turning to `C[N+](C)(C)CCOP(=O)(O)O` [Phosphoryl Choline], under setting [2], the DuctApe activity index is 1. Consider `OC[C@H]1O[C@@](CO)(O[C@H]2O[C@H](CO)[C@@H](O)[C@H](O)[C@H]2O)[C@@H](O)[C@@H]1O` [Sucrose], for which, under setting [1], the DuctApe activity index is 3 (active). Regarding `C[C@H](N)C(=O)N[C@@H](CCC(N)=O)C(=O)O`, the DuctApe activity index under setting [3] was 1.

For `C=C(CC(=O)O)C(=O)O` [Itaconic acid], the DuctApe activity index under setting [1] was 0. As to `NC(CCSCC(N)C(=O)O)C(=O)O` (stereo not given) [Cystathionine], under setting [2], the DuctApe activity index is 1.

As to `O[C@@H]1[C@@H](O)[C@@H](O)CO[C@H]1O` [L-Arabinose], the DuctApe activity index under setting [1] was 3 (active).

For `OC[C@H]1O[C@@H](n2cnc3c(O)nc(O)nc32)[C@H](O)[C@@H]1O` [Xanthosine], the DuctApe activity index under setting [3] was 0. For `O=C1O[C@@H]([C@H](O)CO)[C@H](O)[C@H]1O` [D-Galactonic acid-g-Lactone], under setting [1], the DuctApe activity index is 3 (active).

For the compound `O=C(O)C(O)C(O)C(=O)O` (stereo not given) [m-Tartaric acid], the DuctApe activity index under setting [1] was 3 (active). The same measure, in the same setting: then `O=C(O)CC(O)C(=O)O` (racemic) [DL-Malic acid], with 3 (active). `Nc1cc[nH]c(=O)n1` [Cytosine]: the DuctApe activity index under setting [3] was 0. As for `O=C(CO)[C@@H](O[C@H]1O[C@H](CO)[C@@H](O)[C@H](O)[C@H]1O)[C@H](O)[C@H](O)CO` [Turanose], under setting [1], the DuctApe activity index is 0. As for `OC[C@H]1O[C@@](CO)(O[C@H]2O[C@H](CO)[C@@H](O)[C@H](O)[C@H]2O)[C@@H](O[C@H]2O[C@H](CO)[C@@H](O)[C@H](O)[C@H]2O)[C@@H]1O` [D-Melezitose], the DuctApe activity index under setting [1] was 0. On the same count and under the same terms, to `O=C(CO)[C@@H](O)[C@H](O)[C@H](O)CO[C@H]1O[C@H](CO)[C@@H](O)[C@H](O)[C@H]1O` [Palatinose] belongs 0.

For `NC(Cc1ccc(OP(=O)(O)O)cc1)C(=O)O` (stereo in doubt) [O-Phospho-D-Tyrosine], under setting [2], the DuctApe activity index is 2.

As for `OC[C@@H](O)[C@@H](O)[C@H](O)[C@H](O)CO` [D-Mannitol], the DuctApe activity index under setting [1] was 3 (active).

Turning to `OC[C@@H]1OC(O)[C@@H](O)[C@H](O)[C@H]1O` (stereo partly drawn) [L-Glucose], the DuctApe activity index under setting [1] was 0. On the same count and under the same terms, to `O[C@@H]1[C@H](O)[C@H](O)CO[C@H]1O` [D-Ribose] belongs 3 (active).

Consider `N[C@@H](CSCSC[C@H](N)C(=O)O)C(=O)O` [L-Djenkolic acid], for which the DuctApe activity index under setting [2] was 1. For `COC(=O)CCC(=O)O` [Mono-Methylsuccinate], the DuctApe activity index under setting [1] is 2.

For the compound `N[C@@H](C(=O)O)[C@@H](O)[C@H](O)[C@H](O)CO` [D-Glucosaminic acid], under setting [1], the DuctApe activity index was 0. Turning to `N[C@H]1C(O)O[C@H](CO)[C@H](O)[C@@H]1O` (stereo partly drawn) [D-Galactosamine], under setting [3], the DuctApe activity index was 0. As for `OC1OC[C@@H](O)[C@H](O)[C@H]1O` (stereo partly drawn) [D-Xylose], the DuctApe activity index under setting [1] was 3 (active).

As for `O=S(=O)(O)SSS(=O)(=O)O` [Tetrathionate], the DuctApe activity index under setting [2] was 1. `O=C(O)[C@H]1OC(O)[C@H](O)[C@@H](O)[C@H]1O` (stereo partly drawn) [D-Galacturonic acid]: under setting [1], the DuctApe activity index is 3 (active).

As for `OCC1OC(OC2C(CO)OC(O)C(O)C2O)C(O)C(O)C1O` [D-Cellobiose], under setting [1], the DuctApe activity index is 3 (active). As for `OC[C@H]1O[C@@H](O[C@H]2[C@H](O)[C@@H](O)[C@@H](O)O[C@@H]2CO)[C@H](O)[C@@H](O)[C@H]1O` [a-D-Lactose], under setting [1], the DuctApe activity index was 3 (active). Turning to `NC(=O)CC[C@H](N)C(=O)O` [L-Glutamine], the DuctApe activity index runs as follows: under setting [1], 0; under setting [3], 2. For `CC(=O)N[C@H]1C(O)O[C@H](CO)[C@H](O)[C@@H]1O` (stereo partly drawn) [N-Acetyl-D-Galactosamine], in that order: 3 (active) and 3 (active). Consider `NC(=O)[C@H]1O[C@@H](O)[C@H](O)[C@@H](O)[C@@H]1O` [Glucuronamide], for which the DuctApe activity index is 0 under setting [1] and 2 under setting [3].

For `CSCCC(NC(C)=O)C(=O)O` (racemic) [N-Acetyl-D,L-Methionine], the DuctApe activity index under setting [2] is 2. Take `O=c1cc[nH]c(=O)[nH]1` [Uracil]: the DuctApe activity index under setting [3] was 0. For `C[C@H](N)C(=O)N[C@@H](Cc1cnc[nH]1)C(=O)O`, under setting [3], the DuctApe activity index is 0. As for `N[C@H]1C(O)O[C@H](CO)[C@@H](O)[C@@H]1O` (stereo partly drawn) [D-Glucosamine], the DuctApe activity index by setting is: under setting [1], 3 (active); under setting [3], 3 (active). For the compound `NCC(=O)O` [Glycine], the DuctApe activity index reads like this: under setting [1], 0; under setting [3], 0. Turning to `Cc1cn([C@H]2C[C@H](O)[C@@H](CO)O2)c(=O)[nH]c1=O` [Thymidine], the DuctApe activity index runs as follows: under setting [1], 1; under setting [3], 0.

Take `Nc1ncnc2c1ncn2[C@@H]1O[C@H](CO)[C@@H](O)[C@H]1O` [Adenosine]: the DuctApe activity index under setting [1] is 1 and the DuctApe activity index under setting [3] is 2. On to `CSCC[C@H](N)C(=O)N[C@@H](C)C(=O)O`, for which the DuctApe activity index under setting [3] was 0. Consider `CC(=O)N[C@@H]1C(O)O[C@H](CO)[C@@H](O)[C@@H]1O` (stereo partly drawn) [N-Acetyl-D-Mannosamine], for which the DuctApe activity index was 0 under setting [1] and 0 under setting [3]. On to `O=C1CC[C@@H](C(=O)O)N1` [L-Pyroglutamic acid], for which the DuctApe activity index is, setting by setting: under setting [1], 0; under setting [3], 0.

Take `CC[C@H](C)[C@H](N)C(=O)O` [L-Isoleucine]: the DuctApe activity index is, setting by setting: under setting [1], 0; under setting [3], 0. As to `O=P(O)(O)O[C@H]1O[C@H](CO)[C@@H](O)[C@H](O)[C@H]1O` [D-Glucose-1-Phosphate], the DuctApe activity index under setting [1] is 0 and the DuctApe activity index under setting [2] was 1. As for `N[C@H](CO)C(=O)O` [D-Serine], the DuctApe activity index by setting is: under setting [1], 0; under setting [3], 0.

As to `Nc1nc2c(ncn2[C@@H]2O[C@H](CO)[C@@H](O)[C@H]2O)c(=O)[nH]1` [Guanosine], the DuctApe activity index under setting [3] is 0. As for `O=C[C@H](O)[C@@H](O)[C@H](O)[C@H](O)COP(=O)(O)O` [D-Glucose-6-Phosphate], the DuctApe activity index by setting is: under setting [1], 3 (active); under setting [2], 2. As to `O=C(O)CO` [Glycolic acid], the DuctApe activity index under setting [1] is 0.

On to `NCCCC[C@@H](N)C(=O)O` [D-Lysine], for which, under setting [3], the DuctApe activity index was 0. For `C[C@@H](O)[C@H](N)C(=O)O` [L-Threonine], the DuctApe activity index reads like this: under setting [1], 0; under setting [3], 0. Regarding `C[C@H](N)C(=O)NCC(=O)O`, the DuctApe activity index by setting is: under setting [1], 0; under setting [3], 0. As for `N[C@@H](Cc1ccccc1)C(=O)O` [L-Phenylalanine], the DuctApe activity index under setting [1] is 0 and the DuctApe activity index under setting [3] was 0. On to `NCC(=O)N[C@@H](CC(N)=O)C(=O)O`, for which the DuctApe activity index under setting [3] was 1. Consider `CCCC(=O)C(=O)O` [a-Keto-Valeric acid], for which, under setting [1], the DuctApe activity index was 0.

As to `OC[C@@H](O)[C@@H](O[C@H]1O[C@H](CO)[C@@H](O)[C@H](O)[C@H]1O)[C@H](O)[C@@H](O)CO` [Maltitol], the DuctApe activity index under setting [1] was 0. Consider `CC(N)=O` [Acetamide], for which the DuctApe activity index was 0 under setting [1] and 0 under setting [3]. Regarding `Nc1ncnc2c1ncn2[C@@H]1O[C@H](COP(=O)(O)O)[C@@H](O)[C@H]1O` [Adenosine 5`-Monophosphate], the DuctApe activity index under setting [2] is 1. Take `N[C@@H](CO)C(=O)O` [L-Serine]: the DuctApe activity index is 3 (active) under setting [1] and 1 under setting [3]. For `CC(=O)N[C@@H]1[C@@H](O)[C@H](O)[C@@H](CO)O[C@@H]1O` [N-Acetyl-D-Glucosamine] the same measures were 3 (active) and 3 (active). On to `CC(=O)N[C@@H](CCC(=O)O)C(=O)O` [N-Acetyl-L-Glutamic acid], for which the DuctApe activity index reads like this: under setting [1], 0; under setting [3], 0. Regarding `NC(=O)CCCCC1CCSS1` (racemic) [DL-Lipoamide], the DuctApe activity index under setting [2] is 1. `N=C(N)NCCC[C@H](N)C(=O)O` [L-Arginine]: the DuctApe activity index is 0 under setting [1] and 0 under setting [3]. In the case of `N[C@@H]1C(O)O[C@H](CO)[C@@H](O)[C@@H]1O` (stereo partly drawn) [D-Mannosamine], the DuctApe activity index under setting [3] is 2. For the compound `O=c1ccn([C@@H]2O[C@H](CO)[C@@H](O)[C@H]2O)c(=O)[nH]1` [Uridine], the DuctApe activity index reads like this: under setting [1], 1; under setting [3], 0.
